# PMC7819943, “Rice protein-binding microarrays: a tool to detect cis-acting elements near promoter regions in rice”
# In all, about 39,000 sequences were measured (“fluorescence intensity (a.u.)”: median about 4,300, highest 2% from about 39,000 on). The sample holds the highest values, similar sequences and a random draw of the others, so the mix is not that of the screen.
# Molecular target: T1, OsSMF1 (Oryza sativa, UniProt Q6ZLB0 1-436)
# T1 sequence: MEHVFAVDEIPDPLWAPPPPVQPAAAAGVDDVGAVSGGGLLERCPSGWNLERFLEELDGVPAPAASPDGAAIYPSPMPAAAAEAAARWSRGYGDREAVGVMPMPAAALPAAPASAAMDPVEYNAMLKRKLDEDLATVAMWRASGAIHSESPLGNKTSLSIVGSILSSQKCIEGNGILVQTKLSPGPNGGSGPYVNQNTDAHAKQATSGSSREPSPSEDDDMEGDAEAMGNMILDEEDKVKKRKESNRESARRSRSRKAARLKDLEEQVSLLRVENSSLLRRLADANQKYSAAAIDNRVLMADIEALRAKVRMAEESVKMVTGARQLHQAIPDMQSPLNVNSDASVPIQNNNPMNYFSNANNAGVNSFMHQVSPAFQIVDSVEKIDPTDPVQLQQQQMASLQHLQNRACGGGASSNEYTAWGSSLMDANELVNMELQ
# Assay: protein-binding microarray (RPBM); PBS, 2% BSA, 51.3 ng/ul salmon testes DNA, 50 uM zinc acetate, 200 nM TF, 25 C, 1 h; high values mean tight binding
# Conditions: protein: recombinant; tags: N-terminal polyhistidine and DsRed monomer fusion (pET32a); chain copies: 2; label: CyDye5-dUTP incorporated in the synthesized complementary strand; 3' TTTTT single-stranded linker to array surface; dsDNA, one strand shown
# Procedure, shortened: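 Per-feature fluorescence intensity (arbitrary units), read on an Axon 4000B scanner, is the binding signal. Transcription factors carrying an N-terminal polyhistidine tag and DsRed fusion were expressed in E. coli BL21-CodonPlus and purified on Ni–NTA. A custom Agilent array, made double-stranded by primer extension with Cy5-dUTP and blocked with 2% BSA, was incubated with 200 nM protein in PBS, 2% BSA, salmon testes DNA and 50 µM zinc acetate at 25 °C for 1 h and then washed.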
row,Sequence,binding signal
1,CACGAGCTGGTGGGCATCGAGGACTCCACACACGCGCATCCGGAGTCACCTAGTGCAG,42800 fluorescence intensity (a.u.)
2,TATGTACCTTTTCCACAGAACCCTCTACTGTGCCAGGTCACGGAGTCACCTAGTGCAG,15600 fluorescence intensity (a.u.)
3,TCAATAGAAAATAAACTGATTCATGTTAAAACCTTCACACCGGAGTCACCTAGTGCAG,46600 fluorescence intensity (a.u.)
4,CTACTAATAAGGCGTGTTATTATTGGTCATCAATGGCGTCCGGAGTCACCTAGTGCAG,3300 fluorescence intensity (a.u.)
5,CTGGAGCGGGCGGCCACGGTCACGCCACGTCAGCTTCCATCGGAGTCACCTAGTGCAG,42100 fluorescence intensity (a.u.)
6,GGGTGAAGCGTCGCGCGGCGCGCCGTGGCGTGGCGTGGCGCGGAGTCACCTAGTGCAG,6090 fluorescence intensity (a.u.)
7,ATCGAATGATCTAACGGCTCACACACTCCCACGCACTTTGCGGAGTCACCTAGTGCAG,3290 fluorescence intensity (a.u.)
8,AACTTTTAATGATGTTCAACATGGGAAAATATGTGGTGGACGGAGTCACCTAGTGCAG,8320 fluorescence intensity (a.u.)
9,CCCCTACTATTTTCTAGGCTAGGAAGCGTGCGATCTTTTCCGGAGTCACCTAGTGCAG,3240 fluorescence intensity (a.u.)
10,TAGATTGCTTTTCAGTGAAACTACGTGCACATATGCATGCCGGAGTCACCTAGTGCAG,3250 fluorescence intensity (a.u.)
11,TATGGAGTGAAATGTCAGACTCCAAATGACTTATATGATGCGGAGTCACCTAGTGCAG,64100 fluorescence intensity (a.u.)
12,TCCTTCAAGAATCCTATACTTCTTAAATCAGGAACATAATCGGAGTCACCTAGTGCAG,8910 fluorescence intensity (a.u.)
13,TGCCAATGGTGTGTGCAATTGCAACATGCGTTTGGTTGTGCGGAGTCACCTAGTGCAG,4100 fluorescence intensity (a.u.)
14,GTTCCATTGGTTTGTAATAATGAAGCCTGCCTAGTGCTTTCGGAGTCACCTAGTGCAG,32100 fluorescence intensity (a.u.)
15,AGAAGACAACAGTGAGGAACTGAGGACACGTGTACTTGGACGGAGTCACCTAGTGCAG,12600 fluorescence intensity (a.u.)
16,AGTAGCAAAACCTGTTTGTAGAGGAAATTATTATAGTGTTCGGAGTCACCTAGTGCAG,53700 fluorescence intensity (a.u.)
17,CCGATCTCCACCACCACCACCACCACGCGGGCGCGCGCACCGGAGTCACCTAGTGCAG,4580 fluorescence intensity (a.u.)
18,CCTTCCGTTCGACGCGACACGCGAGTCATTGCTGCCACCACGGAGTCACCTAGTGCAG,3680 fluorescence intensity (a.u.)
19,GTTGACGGGGTTTGTGAGGTGTGGCGGTGACTTGGAAAGACGGAGTCACCTAGTGCAG,3540 fluorescence intensity (a.u.)
20,AAGAGACCTGTTTATTAGCGTCACTGACAGTCGTTGTCACCGGAGTCACCTAGTGCAG,3660 fluorescence intensity (a.u.)
21,TCCTTGATCCTTTATTTGATATTTGTTTAGATATATAATTCGGAGTCACCTAGTGCAG,37900 fluorescence intensity (a.u.)
22,TCTTATACTAAGATAATAAGATTATATCCTTGTCATCCAACGGAGTCACCTAGTGCAG,4430 fluorescence intensity (a.u.)
23,ACAGTAGCACCGGAAAGCTGCATGTGAAGTCTAGTCAACGCGGAGTCACCTAGTGCAG,4250 fluorescence intensity (a.u.)

row,Sequence,binding signal
1,CTTGCCTCCGCCCATAAATACCACCCGCATTGGCGTTCAGCGGAGTCACCTAGTGCAG,50900 fluorescence intensity (a.u.)
2,ACTCTAAATTTAAACTTTTCACTCAATTGAAACTTTTCAACGGAGTCACCTAGTGCAG,24700 fluorescence intensity (a.u.)
3,CGCACTCAGCTTGTTCCTCTAACTGTACACAGTGGTACTTCGGAGTCACCTAGTGCAG,26500 fluorescence intensity (a.u.)
4,GAAGCCCTAGCCTAGGAGTGAGAGGTCCCACGTCTTCCCCCGGAGTCACCTAGTGCAG,3780 fluorescence intensity (a.u.)
5,TCTGTAGTAGTCATCATCACCTAGGTGCCTACCCTTTTGACGGAGTCACCTAGTGCAG,3280 fluorescence intensity (a.u.)
6,ACAAACCAACCAACCCTCCTCGCCGCGGCCGCCGCCACCGCGGAGTCACCTAGTGCAG,3400 fluorescence intensity (a.u.)
7,GCCTCTCCTTGCTTGCGTGCTCACTGTCGCTGACTGCTCTCGGAGTCACCTAGTGCAG,4650 fluorescence intensity (a.u.)
8,TCAGCAGTAAAGGACAGAAGGCGAAAAGATTTGAGATCTTCGGAGTCACCTAGTGCAG,65500 fluorescence intensity (a.u.)
9,CCATAATCACACTTCAATAGTAGTACTACCACAATTGCATCGGAGTCACCTAGTGCAG,45100 fluorescence intensity (a.u.)
10,CATCGAGAGGCTCCCGAGCATGGCCGAGATCGCCGAGGAGCGGAGTCACCTAGTGCAG,3500 fluorescence intensity (a.u.)
11,TCCCGTCTCGTCCGTCGTCTCCTCCGCTCCTTGCGCCAAGCGGAGTCACCTAGTGCAG,3200 fluorescence intensity (a.u.)
12,CGAAGTCGTGCTGCGCTCCGACTCAGCTGCATCGTCACTCCGGAGTCACCTAGTGCAG,5960 fluorescence intensity (a.u.)
13,GGTTGGTATTAACCGCTGATGGTGAATGCCAACCTCAGAACGGAGTCACCTAGTGCAG,51200 fluorescence intensity (a.u.)
14,TATGGACACCATCCTTGTCATTGGGTTAGGACTGGCCTTACGGAGTCACCTAGTGCAG,3630 fluorescence intensity (a.u.)
15,TGACACCGTCGCCACCTCGCCACCCATCCATTTCCATTGCCGGAGTCACCTAGTGCAG,3650 fluorescence intensity (a.u.)
16,CCAGGTCCCAGCCAGGGGTTTATTAGCTGATTCAAGACGTCGGAGTCACCTAGTGCAG,14900 fluorescence intensity (a.u.)
17,TTGGCGGTGATCGAGGTTAGACATCTCACCGTCAATCTTGCGGAGTCACCTAGTGCAG,3180 fluorescence intensity (a.u.)
18,TGGATATTTTCTACCCCTGGACCCAGCTGTCAGATCCAACCGGAGTCACCTAGTGCAG,3250 fluorescence intensity (a.u.)
19,TAGCAGGTTTCCTGCCAACTTGGCACACTTGCTTCGTGGTCGGAGTCACCTAGTGCAG,3620 fluorescence intensity (a.u.)
20,CAGTTCCCAGCTGGACCTCCGACCTCCTACCTCCTCACCTCGGAGTCACCTAGTGCAG,3340 fluorescence intensity (a.u.)
21,CGACGAGAAGGACACCTCCTCGGAAAAGGGAGGGCGTCGGCGGAGTCACCTAGTGCAG,44600 fluorescence intensity (a.u.)
22,AGGGCGAGGAGGCGCTTGAGGGCGTCGAGCTTGTCGGCATCGGAGTCACCTAGTGCAG,28400 fluorescence intensity (a.u.)
